# Screening results (PubChem)
# TRPV1 PAM = human TRPV1 potentiation; Q8NER1; 320,000 compounds, 0.02% hits; potentiation, % at 8.33 µM; TRPV1-expressing cells, Fluo-8 calcium influx, capsaicin EC20 potentiation; AID 540277; in the data active means potentiation above about 80%; inconclusive means between about 30% and that limit; further: 0% is about no effect
# Target sequence (Q8NER1 whole entry, looked up): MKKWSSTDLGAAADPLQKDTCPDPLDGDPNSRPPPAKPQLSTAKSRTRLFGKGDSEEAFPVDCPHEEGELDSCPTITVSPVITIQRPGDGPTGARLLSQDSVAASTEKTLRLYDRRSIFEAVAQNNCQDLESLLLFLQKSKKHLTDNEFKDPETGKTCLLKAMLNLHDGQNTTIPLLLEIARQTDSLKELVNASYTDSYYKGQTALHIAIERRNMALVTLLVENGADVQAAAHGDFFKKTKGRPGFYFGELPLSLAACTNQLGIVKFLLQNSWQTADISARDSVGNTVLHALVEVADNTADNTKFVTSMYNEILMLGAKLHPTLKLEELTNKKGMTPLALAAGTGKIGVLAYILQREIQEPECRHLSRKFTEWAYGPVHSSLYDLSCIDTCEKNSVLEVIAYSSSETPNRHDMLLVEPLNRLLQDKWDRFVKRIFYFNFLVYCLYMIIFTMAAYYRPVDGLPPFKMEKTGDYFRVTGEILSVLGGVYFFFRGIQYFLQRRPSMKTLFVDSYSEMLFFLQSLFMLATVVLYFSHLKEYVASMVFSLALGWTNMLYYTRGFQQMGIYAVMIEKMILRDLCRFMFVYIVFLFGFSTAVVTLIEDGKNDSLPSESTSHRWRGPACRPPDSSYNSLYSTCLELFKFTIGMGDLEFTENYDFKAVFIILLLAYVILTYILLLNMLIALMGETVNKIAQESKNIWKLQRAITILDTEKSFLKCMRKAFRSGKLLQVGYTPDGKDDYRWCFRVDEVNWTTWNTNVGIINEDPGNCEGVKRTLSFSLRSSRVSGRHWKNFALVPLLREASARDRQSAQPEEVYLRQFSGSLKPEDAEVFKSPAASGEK
#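 Cells expressing TRPV1 were dye-loaded with Fluo-8 and read kinetically: 10 s baseline, 3 min after compound (agonist portion), then 2 min after EC20 capsaicin (allosteric enhancer portion). Calcium-bound dye fluorescence at 480/520 nm.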
# TRPV1 ag = agonists of human vanilloid receptor 1 (TRPV1); TRPV1-expressing cells, Fluo-8 calcium influx, agonist mode; activation, % at 8.33 µM; 320,000 compounds, 0.19% hits; in the data active means activation above about 80%; inconclusive means between about 30% and that limit; further: 0% is about no effect
#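 TRPV1-expressing cells were cultured overnight at 35.5C and loaded with Fluo-8 calcium dye for 40 to 90 min at room temperature. After a 10 s baseline, compound was added and calcium influx was read kinetically for 3 min (ex 480/em 520 nm).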
# D1 antag = antagonists of human D1 dopamine receptor; P21728; HEK293 TREx D1 cells, calcium flux, dopamine EC80; active compounds read low; activity change, negative = inhibition, % at 10 µM; 360,000 compounds, 3.2% hits; AID 504652; in the data active means activity change below about -30%; further: on the % scale 0 is the no-effect control and ±100 the full control effect
#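 Allosteric or orthosteric antagonism assessed as attenuation of the calcium response to EC80 dopamine, added 180 s after compound, in induced HEK293 Trex D1 cells loaded with no-wash calcium dye.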
# D1 agonist = agonists of human D1 dopamine receptor | P21728 | HEK293 T-REx D1 cells, calcium flux, agonist mode | activation, % at 2 µM | 360,000 compounds, 1% hits; in the data active means activation above about 30%; further: 0% is about no effect
#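 Agonism was scored from calcium flux recorded over 180 s (1 read/s) after pintool compound addition, following a 10-cycle baseline. Cells were inducible force-coupled HEK293 TREx D1, plated overnight at 30 C and loaded with no-wash calcium dye.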
# D1 potentiator = potentiators of human D1 dopamine receptor; HEK293 TREx D1 cells, calcium flux, dopamine EC20 potentiation; potentiation, % at 10 µM; 360,000 compounds, 0.036% hits; AID 504651; in the data active means potentiation above about 30%; further: 0% is about no effect
# Starred values were filed as active, the others as inactive; ? = inconclusive; . = no result shown. Rows were chosen to be rich in hits. Some 4.2% of all compounds tested hit in one or more screens of this group.
SMILES,TRPV1 PAM,TRPV1 ag,D1 antag,D1 agonist,D1 potentiator
FC(F)(F)c1cccc(NC(=S)N2CCN(c3ccccn3)CC2)c1,-4,1,-30*,4,-3
CCOC(=O)c1cccc(NC(=O)N2CC(CC)Oc3ccccc32)c1 (stereo unspecified),.,.,-1,0,-3
Cc1ccc(CNC(=O)/C=C/c2c(Cl)cccc2Cl)cc1,9,3,-36*,6,-2
COc1ccccc1NC(=O)Cc1ccc(-c2ccccc2)cc1,18,2,-39*,6,-6
CCc1ccc(-c2cn3c(n2)SCC3)cc1,-10,8,-86*,1,0
CC(C)COc1ccc(C(=O)NCC2OCCc3ccccc32)cc1 (stereo unspecified),.,.,-31*,2,-1
Cc1ccc(C(=O)Nc2ccc(Br)cc2)cc1S(=O)(=O)NCc1ccccc1,.,.,-3,3,-2
CCOC(=O)c1nn(C)c(C)c1Cl,26,-1,-44*,6,-7
CC(C)c1ccc(CN(C)C(=O)c2ccc(S(=O)(=O)NCc3ccco3)cc2)cc1,-5,-1,-30*,6,-3
O=C1CCSC2(C(=O)N(Cc3ccc(F)cc3)c3ccccc32)N1c1ccc(F)c(F)c1 (stereo unspecified),.,.,4,1,-2
O=C(Nc1ccnn1C1CCN(Cc2ccccc2OCCO)CC1)c1cccc(F)c1,-21,-2,6,3,-2
Cc1nc2c(c(=O)c3ccccc3n2C)c(=O)n1C1CCCCCC1,-19,20,9,154*,0
Cc1ccc2c(c1)C(c1ccccc1)N(C(=O)COc1ccc(Cl)cc1Cl)CC(=O)N2 (stereo unspecified),.,.,7,8,2
Cc1ccccc1NC(=O)c1ccc(CN2CCC(Cc3ccccc3)CC2)cc1,-13,6,-57*,18,-19
COc1cc(CNCCc2ccc(S(N)(=O)=O)cc2)ccc1OCc1ccc(Cl)cc1,0,4,-7,19,-10
CCCOC(=O)c1c(NC(=O)/C=C/c2cnn(C)c2C)sc(C(=O)OCC)c1C,-5,2,-2,4,18
Cc1c(CN2CCC(n3nccc3NC(=O)C3CCOC3)CC2)[nH]c2ccccc12 (stereo unspecified),-11,-2,7,2,-2
CCOc1ccc(N(CC(=O)Nc2cccc(Cl)c2)S(=O)(=O)c2c(C)noc2C)cc1,.,.,-36*,4,-6
O=C(Cn1nc(-c2ccccc2)nc(Cc2ccccc2)c1=O)Nc1ccc(Cl)cc1,.,.,-2,2,-1
COc1ccc(C(=O)NC(C)CCc2ccccc2)c(O)c1 (stereo unspecified),21,-1,-48*,16,-6
O=C(Nc1cc(C(F)(F)F)ccc1Cl)C(O)Cc1ccccc1 (stereo unspecified),.,.,22,2,-4
Cn1c(SCC(=O)NCCNC(=O)CSc2nnc(C(F)(F)F)n2C)nnc1C(F)(F)F,-23,1,-32*,-1,-1
O=C(NCc1ccc(F)cc1)c1cccc2c1C(=O)c1ccc(Cl)cc1S2(=O)=O,?,20,12,-2,-3
CCO[C@H]1OC(C(=O)NCc2ccccc2)=C[C@@H](C2CC2)[C@@H]1CCCO,8,19,-44*,-4,-4
CCSc1nc2nn(-c3ccccc3)c(=O)c-2c2n1CCCCC2,-8,11,17,1,4
SMILES,TRPV1 PAM,TRPV1 ag,D1 antag,D1 agonist,D1 potentiator
Cc1cc(NCc2ccccn2)nc2ccccc12,8,2,2,0,-8
O=C1C(=C(c2ccccc2)c2ccccc2)Nc2ccccc21,1,?,-7,36*,-12
Cc1ccccc1C(=O)c1cccn1CC(=O)NCCCN1CCCCC1,8,0,15,-1,0
Cc1coc2cc3oc(=O)cc(C)c3cc12,11,0,5,2,-4
CCCNCC(O)COc1ccccc1C(=O)CCc1ccccc1 (stereo unspecified),4,4,-52*,.,.
CC1CCN(CCCNC(=O)c2ccc3c(=O)n(CCc4ccccc4)c(=O)[nH]c3c2)CC1,8,-4,-42*,3,-1
CCc1ccc(NCc2cc3ccc(OC)cc3n(CC(=O)Nc3ccccc3OC)c2=O)cc1,.,.,4,-1,0
COc1ccccc1NC(=O)c1ccccc1C(=O)Nc1ccccc1OC,1,-4,-4,2,0
Cc1cc(C)nc(SCC(=O)n2c3c(c4ccccc42)CCCC3)n1,8,0,23,4,1
Cc1ccc2nc(Nc3nc(-c4ccccc4)cc(=O)[nH]3)nc(C)c2c1,16,2,21,1,-6
Oc1ccc2ccccc2c1/C=N/Nc1nnc(-c2ncc[nH]2)c2ccccc12,-25,4,18,36*,-4
O=C(NC(=S)Nn1cnnc1)c1ccccc1Cl,-8,1,5,2,-2
CCCCCn1c(=O)[nH]c2cc(C(=O)N3CCN(c4cccc(C(F)(F)F)c4)CC3)ccc2c1=O,.,.,-6,1,0
COc1cccc(NC(=O)CSc2nc(=O)n(Cc3ccncc3)c3c2CCCC3)c1,1,-3,0,2,37*
CCCc1c(NC(=O)Nc2ccc(F)cc2)cnn1-c1ccc(Cl)cc1,-15,?,-43*,19,-4
COc1cccc(OCc2cc(=O)n3c(-c4ccccc4)csc3n2)c1,.,.,-5,-2,2
O=C(NCCCN1CCN(c2ccc(F)cc2)CC1)c1sc2ncccc2c1-n1cccc1,.,.,-37*,-1,-4
O=C(C1=C[C@H](c2ccc(Br)cc2)C[C@H](OCCCCO)O1)N1CCN(Cc2ccccc2)CC1,-17,5,-30*,7,-3
CCCN1C(=O)/C(=C\C=C2\N(CC)c3ccccc3C2(C)C)SC1=S,7,11,2,92*,-2
OCCC1CN(Cc2ccncc2)CCN1C1CCCC1 (stereo unspecified),5,-4,-36*,3,0
Cc1cccc(OCC(=O)Nc2ccc(S(=O)(=O)N(Cc3ccccc3)c3ccccc3)cc2)c1,.,.,7,17,-1
Cc1ccc(-c2csc3ncnc(N4CCN(c5ccccc5O)CC4)c23)cc1,?,4,0,4,4
FC(F)(F)c1cc(CCN2CCNC[C@H]2Cc2cccc3ccccc23)cc(C(F)(F)F)c1,-8,10,12,45*,8
Cc1cc(/C=N/NC(N)=S)c(C)n1-c1ccc(Cl)cc1,22,6,-52*,5,-5
O=c1cc(-c2ccccc2Cl)oc2c(NS(=O)(=O)c3ccccc3C(F)(F)F)ccc(O)c12,8,1,-30*,2,-7
C=CCNC(=O)c1cc(C(=O)C(C)c2ncc(C(F)(F)F)cc2Cl)c[nH]1 (stereo unspecified),?,3,-2,36*,3
